Most compounds without a hit are left out; they make up all but 8.3% or so of the library.
Marburg entry inh: inhibitors of Marburg virus binding or cell entry | Marburg virus pseudotyped entry inhibition, cell reporter | Potency, µM (titrated, usually from 37.8 µM), without a hit: at the top dose activity change, negative = inhibition, actives largely listed as inhibitors | 300,000 compounds, 1.8% hits; calls by dose curve; tested in HEK293 cells; also: potency is read from the fitted curve at half-maximal effect
Lassa entry inh: Lassa virus entry inhibition | Lassa virus pseudotype entry inhibition, cell reporter | Potency, µM (doses to about 37.9 µM), without a hit: top-dose activity change, negative = inhibition, most hits filed as inhibitors | 300,000 compounds, 1.2% hits | AID 540256; calls by dose curve; tested in HEK293 cells; also: potency is read from the fitted curve at half-maximal effect; nearly all actives have a fitted effect of over 50% in size
HCV inh: HCV inhibition. Huh7.5.1 HCVcc-Cre infection, luciferase reporter, 44 h. 340,000 compounds, 3.4% hits. Potency, µM (highest dose often 41.8 µM), for inactives: at the top dose activity change, negative = inhibition, hits mostly inhibitors; also: potency is read from the fitted curve at half-maximal effect
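Antiviral activity was scored by luciferase reporter output from cells infected with HCVcc-Cre (~0.5 moi) in presence of compound, 44 h infection period, cells seeded 1,000/well 4 h prior.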
FBPA Giardia inh: Giardia lamblia aldolase inhibition. 290,000 compounds, 0.71% hits. Potency, µM (series often up to 59.6 µM), for inactives: top-dose activity, negative = inhibition, usual class: inhibitors. purified Giardia FBPA; also: potency is read from the fitted curve at half-maximal effect; nearly all actives have a fitted effect of over 55% in size
Target sequence (A8B2U2 whole entry, looked up): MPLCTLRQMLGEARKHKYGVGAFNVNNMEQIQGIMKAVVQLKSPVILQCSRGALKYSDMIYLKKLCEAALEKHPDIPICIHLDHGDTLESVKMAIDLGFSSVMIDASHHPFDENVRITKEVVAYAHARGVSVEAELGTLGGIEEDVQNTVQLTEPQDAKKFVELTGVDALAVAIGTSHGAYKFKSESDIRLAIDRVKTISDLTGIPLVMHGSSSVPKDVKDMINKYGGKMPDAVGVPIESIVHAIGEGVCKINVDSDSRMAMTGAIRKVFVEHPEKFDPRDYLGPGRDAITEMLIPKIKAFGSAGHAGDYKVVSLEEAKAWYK
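40 nM FBPA preincubated 10 min at RT with compound (up to 57.5 uM final), then substrate plus GAPDH/TPI/NAD/arsenate coupling and diaphorase/resazurin added. Fluorescence read after 20 min at RT, 525/598 nm.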
FMDV inh: blocks foot and mouth disease virus | FMDV antiviral cell-based qHTS | Potency, µM (titrated, usually from 57.9 µM), for inactives: top-dose activity change, negative = inhibition, hits mostly inhibitors | 410,000 compounds, 1.2% hits | AID 1159524; calls by dose curve; tested in HEK293T cells; also: read-out not given here; potency is read from the fitted curve at half-maximal effect; nearly all actives have a fitted effect of over 45% in size
HCMV inh: inhibitors of human cytomegalovirus; AID 1259415; activity change, negative = inhibition, % at 57.5 µM; HFF cells, HCMV-luciferase reporter, 72 h; active compounds read low; 410,000 compounds, 4.5% hits; in the data active = activity change below about -60%; inconclusive = no clear call, values can overlap the other calls; inactive = above about -39%
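Luciferase read-out from HCMV-luciferase-infected HFFs (MOI 1 PFU/cell) 72 h post infection at 37C; compounds added after 16 h cell attachment; activity normalized between buffer-only basal and Salinomycin (10uM) inhibitor controls.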
Starred values were filed as active, the others as inactive; [ ] = remark or other dose. Unless noted, calls follow the shape of the dose curve; as a rule, active = well fitted curve in the direction sought with a large enough effect; inconclusive = small, poorly fitted or top-dose-only effect, or another doubt; inactive = no such curve, though single readings can be large; an effect the other way counts as inactive or inconclusive. % is scaled to controls: 0 for no effect and ±100 for the full control effect.

Screening Cc1cc(C)nc(Nc2cccc(Cl)c2)n1 returned HCV inh 1%, FBPA Giardia inh -16%, FMDV inh 27% and HCMV inh -16.
CCN(CC)S(=O)(=O)c1cccc(NC(=O)C(=O)c2c(-c3ccccc3)cc3ccccn23)c1 was read as Marburg entry inh inconclusive, Lassa entry inh -20%, HCV inh inconclusive, FBPA Giardia inh -4%, FMDV inh -8% and HCMV inh -75*.
`COc1ccc(-c2ccc(OC)c(C3C4C=CCCC4(C)C(=O)N3Cc3ccccc3)c2)cc1` (centres undefined) gave FBPA Giardia inh 2%.
O=C(N/N=C/c1cccnc1)c1cccc(Cl)c1 was read as Marburg entry inh 1%[46.1 µM], Lassa entry inh 23%[46.1 µM], HCV inh 3%, FBPA Giardia inh -2%, FMDV inh 8% and HCMV inh 14.
Screening CC(C)Oc1ccccc1Oc1ccc2c(-c3ccccn3)noc2n1 returned HCMV inh -5.
`COc1ccc(NC(=O)c2sc3nc4c(cc3c2N)CN(Cc2ccccc2)CC4)c(OC)c1` gave Marburg entry inh -3%[46.1 µM], Lassa entry inh -3%[46.1 µM], FMDV inh inconclusive and HCMV inh -95*.
`CCCCOc1cc(C[C@@H]2CNC(=O)N2)ccc1OC` gave Marburg entry inh 9%, FBPA Giardia inh 10% and FMDV inh -12%.
COc1ccc2oc3cc(C)[n+]([O-])c(-c4ccc(Br)cc4)c3c2c1 was read as Marburg entry inh -28%, Lassa entry inh inconclusive, HCV inh inconclusive, FBPA Giardia inh 10%, FMDV inh 32µM* and HCMV inh -84*.
Screening Fc1cccc(NC(=S)N2CCN(c3ccccn3)CC2)c1 returned Marburg entry inh -7%, Lassa entry inh 13µM*, HCV inh -31%, FBPA Giardia inh 2%, FMDV inh -3% and HCMV inh -3.
Screening C=CC(C)n1c(Br)nc2c1c(=O)[nH]c(=O)n2C (centres undefined) returned Marburg entry inh 2%, Lassa entry inh -3%, HCV inh 5%, FBPA Giardia inh -1%, FMDV inh -5% and HCMV inh 8.
For CCOc1ccc(S(=O)(=O)N(CC(=O)Nc2ccc(OC)c(Cl)c2)c2ccccc2)cc1 the results were Marburg entry inh 3%[46.1 µM], Lassa entry inh -9%[46.1 µM], FMDV inh 0% and HCMV inh -60*.
`Cc1ccc(N(CC(=O)NCCSc2ccccc2)S(=O)(=O)c2ccc(F)cc2)cc1` gave Lassa entry inh -13%[46.1 µM], FMDV inh inconclusive and HCMV inh -65*.
For COc1cc(OC)c2c(=O)c(-c3ccccc3)c(C)oc2c1OC the results were FBPA Giardia inh 0% and FMDV inh 10%.
Screening COc1ccc(C2c3[nH]c4ccccc4c3CCN2Cc2cccn2-c2ncccn2)cc1C (centres undefined) returned Marburg entry inh 7.1µM*, Lassa entry inh inconclusive, HCV inh inconclusive, FBPA Giardia inh -18%, FMDV inh -2% and HCMV inh -99*.
CCCCCc1c(CC)ncn1CCc1ccccc1OC was read as FMDV inh 40µM* and HCMV inh -110*.
For CCCCCCC#C[C@@H]1C=C[C@H](OC(=O)OCC)[C@@H](COC(=O)OCC)O1 the results were Marburg entry inh -12%[14.2 µM].
`COc1ccc(Cn2nnnc2CN(Cc2cc3ccc(C)cc3[nH]c2=O)C2CCCC2)cc1` gave Marburg entry inh inconclusive, Lassa entry inh inconclusive, HCV inh 10µM*, FBPA Giardia inh 1%, FMDV inh -10% and HCMV inh -26.
CC(C)C(=O)Nc1cccc(C(=O)Nc2nnc(C(F)(F)F)s2)c1 was read as Marburg entry inh inconclusive, Lassa entry inh -2%[46.1 µM], FMDV inh 44% and HCMV inh 0.
CON(C)C(=O)c1nnc2c3ccccc3n(S(=O)(=O)c3ccc(C)cc3)c2n1 was read as Marburg entry inh 16%[14.2 µM] and FBPA Giardia inh -3%[12.9 µM].
`C#CCCCC(=S)Nc1ccccc1` gave FBPA Giardia inh 5%.
CN(C)c1ccc(/C=C2\C(=O)Nc3ccccc32)cc1 was read as Marburg entry inh 2µM*, Lassa entry inh inconclusive, FBPA Giardia inh -14% and FMDV inh -4%.
Screening Oc1ccc(/C=N\Nc2nncc(-c3ccccc3)n2)cc1 returned HCV inh inconclusive, FBPA Giardia inh 3%, FMDV inh -6% and HCMV inh -66*.
For Cc1ccc2cc(C3CC(c4cccs4)=NN3S(C)(=O)=O)c(Cl)nc2c1 (centres undefined) the results were HCV inh -13%, FBPA Giardia inh -6%, FMDV inh 41% and HCMV inh inconclusive.
Screening O=C(/C=C/c1cccnc1)/C=C/c1cccnc1 returned HCV inh inconclusive, FBPA Giardia inh -1%, FMDV inh 11µM* and HCMV inh -97*.
For CC(=O)OC[C@@H]1O[C@H](C/C=N\OC[C@@H](O)COCc2ccco2)C=C[C@@H]1OC(C)=O the results were Marburg entry inh 1%[14.2 µM] and FBPA Giardia inh -1%[12.9 µM].
Screening O=C1c2cccc3c([N+](=O)[O-])ccc(c23)C(=O)N1O returned HCV inh 0%, FBPA Giardia inh 13%, FMDV inh inconclusive and HCMV inh 15.
`COc1ccc(C2c3ccc4ccccc4c3Oc3ncn(CCCO)c(=N)c32)cc1OC` (centres undefined) gave Marburg entry inh inconclusive, Lassa entry inh inconclusive, HCV inh 13µM*, FBPA Giardia inh 2%, FMDV inh -21% and HCMV inh -34.
Screening Cc1ccc(Oc2ccc(C(=O)NCc3ccncc3)cc2)cc1 returned Marburg entry inh inconclusive, Lassa entry inh 8.9µM*, HCV inh 3.2µM*, FBPA Giardia inh -2%, FMDV inh inconclusive and HCMV inh -83*.
`Cc1ccccc1Cn1c(=O)n(Cc2ccco2)c(=O)c2sc3ccccc3c21` gave Marburg entry inh inconclusive, Lassa entry inh 0%[46.1 µM], FMDV inh 0% and HCMV inh -69*.

Screening data deposited in PubChem by National Center for Advancing Translational Sciences (NCATS).
